Data reported in ChEMBL document CHEMBL3433997, “St. Jude Leishmania screening dataset” (2016).

These compounds were tested against Glucose transporter (Leishmania mexicana) (UniProt O61059) (assay: ST_JUDE_LEISH: Cytotoxicity at 2uM final concentration against transgenic Leishmania Mexicana promastigotes LmGT2 that are glucose transport deficient and complemented with the L. Mexicana glucose transporter 2. Activity is measured by DNA content using SYBR green in vitro).
Format: functional

Which inhibition does the source give for `O=C(Nc1ccc2c(c1)CCC2)c1cccc(N2CCN(c3ccncc3)CC2)c1` here?
The inhibition was 1.58%.

Which inhibition does the source give for `CN(C)CCCn1cncc1-c1ccc2ncnc(Nc3ccc(OCc4ccccc4)cc3)c2c1` here?
The inhibition was 7.01%.

For `CN1CCCN(Cc2ccc(-c3ccc(NC(=O)c4ccc(Cl)cc4)cc3)cc2)CC1`, which inhibition is on record?
Its inhibition is 50.7%.

Which inhibition does the source give for `COc1cc2c(cc1OC)CN(c1cc(N)c3cc(OC)c(OC)cc3n1)CC2` here?
The inhibition was -1.39%.

With `NC1(C(=O)O)Cc2ccc(Cl)cc2C1` (stereo not given) as the compound, how does the inhibition read?
Its inhibition is 3.62%.

How did the inhibition turn out when `OC(CNc1cccc(Cl)c1)Cn1c2ccc(Cl)cc2c2cc(Cl)ccc21` (stereo not given) was run?
Its inhibition is 2.34%.

Which inhibition does the source give for `O=C(NC1CCN(Cc2ccccc2O)C1)c1cccc(C(F)(F)F)c1` (stereo not given) here?
The inhibition was -9.49%.

With `N#Cc1ccc2c(c1)CCN(CCC1CCC(NC(=O)/C=C/c3c[nH]c4c(Br)cccc34)CC1)CC2` (stereo not given) as the compound, how does the inhibition read?
The inhibition was 6.85%.

With `COc1cc(C=CC(=O)N2CCC3(CC2)CC(=O)c2ccccc2O3)cc(OC)c1OC` as the compound, how does the inhibition read?
The inhibition was -0.58%.

Which inhibition does the source give for `COc1ccc(CNC2CCN(C)CC2)cc1-c1ccc(S(=O)(=O)NCCN2CCCC2)s1` here?
The inhibition was -2.9%.

Which inhibition does the source give for `O=c1c2cccnc2sn1-c1ccccc1` here?
The inhibition was 0.72%.

`CCOc1ccc(OCC(=O)Nc2nc(-c3ccc(OC)cc3)c(C)s2)cc1` was tested. Which inhibition did it give?
The inhibition was 1.45%.

`Cc1cccc2nc(-c3cccc(-c4cccc(NC(=O)CNc5ccc(C(N)=O)cc5)c4)c3)[nH]c12` was tested. Which inhibition did it give?
The inhibition was 3.03%.

`O=C(Nc1cccc(Cl)c1)N[C@H]1CCN(Cc2ccc(OCCCN3CCCCC3)cc2)C1` was tested. Which inhibition did it give?
Its inhibition is 8.16%.

How did the inhibition turn out when `COc1c(C2CCN(CCN3CCC(NC(=O)c4ccc(-c5ccc(C(F)(F)F)cc5)cc4)CC3)CC2)ccc2c1CCCC2` was run?
Its inhibition is 0.67%.

How did the inhibition turn out when `CN(C)C(=O)CC(=O)NCc1c(Cl)cccc1Cl` was run?
Its inhibition is 2%.

With `COc1cccc(C(=O)Nc2nonc2-c2ccc(OC)c(OC)c2)c1` as the compound, how does the inhibition read?
Its inhibition is 1.34%.

`OC1CCCN(Cc2ccc(-c3ccc(-c4nc5cc(F)ccc5[nH]4)cc3)cc2)C1` (stereo not given) was tested. Which inhibition did it give?
The inhibition was 6.49%.

Which inhibition does the source give for `O=C(/C=C/c1ccc(Cl)c(Cl)c1)N1CCC(CN2CCC(Cc3nc4ccccc4[nH]3)CC2)CC1` here?
The inhibition was 3.16%.

With `C(=N\Nc1nccc2sc(-c3cccnc3)cc12)/c1cccnc1` as the compound, how does the inhibition read?
The inhibition was 1.05%.

For `CC(C)CCN1CCC(Oc2ccc(NC(=O)c3cccs3)cc2Cl)C1` (stereo not given), which inhibition is on record?
The inhibition was 9.02%.

Which inhibition does the source give for `N#CN1CC[C@@H](NS(=O)(=O)Cc2ccc(Cl)c(Cl)c2)C1` here?
Its inhibition is 4.15%.

Which inhibition does the source give for `CC1(C)NC(N)=NC(=N)N1OCCCOc1cc(Cl)ccc1Cl` here?
Its inhibition is 13.6%.

With `COc1ccc(NC(=O)/C=C/c2cc(F)cc(C(F)(F)F)c2)cc1OCCN(C(C)C)C(C)C` as the compound, how does the inhibition read?
Its inhibition is 6.4%.

For `CCCCC(CC)NC(=O)[C@H]1CNCCN1C(=O)CCCc1ccccc1` (stereo not given in full), which inhibition is on record?
Its inhibition is -0.61%.

With `CN1CC(c2ccccc2)c2cc(O)c(CN3CCCCC3)cc2CC1Cc1ccccc1` (stereo not given) as the compound, how does the inhibition read?
Its inhibition is 6.78%.

For `CC(=O)c1ccc(NC(=O)C2c3ccccc3C(=O)N(CC(C)C)C2c2cccs2)cc1` (stereo not given), which inhibition is on record?
The inhibition was 0.34%.

Which inhibition does the source give for `COc1ccccc1C(=O)Nc1cccc(N2CCC(NCc3ccc(-n4cccn4)cc3)CC2)c1` here?
Its inhibition is 5.84%.

With `Cc1nc(NCc2ccccc2)cc(NCC(O)c2ccc(O)cc2)n1` (stereo not given) as the compound, how does the inhibition read?
Its inhibition is 7.2%.

Which inhibition does the source give for `O=C(Nc1ccc(-c2cccc(-c3nc4cc(C(F)(F)F)ccc4[nH]3)c2)cc1)c1ccncc1` here?
The inhibition was 1.87%.

How did the inhibition turn out when `CCCCCCc1c(C)nc2cc(OC)ccc2c1O` was run?
Its inhibition is 2.87%.

With `Cc1noc(-c2ccccc2)c1CN1CCCC2(CC(C(=O)NCc3cccc(F)c3F)=NO2)C1` (stereo not given) as the compound, how does the inhibition read?
The inhibition was -0.8%.

With `COc1cc2c(cc1OC)CN(CCCCNC(=O)c1ccc(NC(=O)c3cc(Cl)cc(Cl)c3)cc1)CC2` as the compound, how does the inhibition read?
Its inhibition is 6.32%.

How did the inhibition turn out when `CCOc1ccccc1C(=O)Nc1cccc(-c2nc3ncccn3c2C)c1` was run?
The inhibition was -0.34%.

For `O=C(NCCN1CCC(NC(=O)c2ccc(-c3ccccn3)s2)CC1)c1ccc(Cl)c(Cl)c1`, which inhibition is on record?
Its inhibition is 4.43%.

Which inhibition does the source give for `CC(C)c1ccc(N(CC(=O)N/N=C/c2ccc(C(F)(F)F)cc2)S(=O)(=O)c2ccc(C(F)(F)F)cc2)cc1` here?
The inhibition was 3.25%.

For `CCCCNC(=O)c1[nH]c2c(NC(=O)COc3ccccc3)cccc2c1-c1cccc(NC(=O)C(N)CO)c1` (stereo not given), which inhibition is on record?
The inhibition was 7.27%.

With `CN(C)c1ccc(CN2CCC(CNC(=O)c3cc(-c4ccccc4Cl)cs3)C2)cc1` (stereo not given) as the compound, how does the inhibition read?
The inhibition was 0.7%.

With `CS(=O)(=O)c1ccc(CNCc2cccc(-c3cccc(-c4nc5cc(F)ccc5[nH]4)c3)c2)cc1` as the compound, how does the inhibition read?
Its inhibition is -2.93%.

How did the inhibition turn out when `COc1ccc(-c2cnc3ccc(NCCCO)nn23)cc1OC` was run?
Its inhibition is 1.14%.
